# Several values for one entry are separate records, joined by “and”; a condition that tells them apart may be missing. Equal entries are not always repeated. The whole screen tested about 350,000 compounds, of which about 6,000 (1.7%) were called active. Inconclusive results (about 5%) are left out. Cut-off read from the data, not from the text of the source: active = CPE inhibition above about 20% (passing the limit was not always enough); inconclusive = no clear call, values can overlap the other calls; tested in BHK-21 cells. The list comes from a sample in which actives are over-represented; it also holds similar structures and randomly drawn compounds. More than one record can exist for a structure, and the calls need not agree.
# Assay: protection of cells from dengue 2 killing – plate reader, single concentration, primary screen (AID 651640);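 note: 0% = median of neutral control wells and 100% = median of positive control wells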
# Settings: DENV2-infected cells, cytopathic effect rescue, at 9.99 µM, stronger effect = higher value
row,Compound,CPE inhibition
1,CN1C[C@H]2[C@@H](c3ccccc31)[C@@H](CO)N2C(=O)Nc1ccccc1,58.5% (active)
2,O=C(C[C@H]1CC[C@@H]2[C@H](COC[C@H](O)CN2S(=O)(=O)c2ccc(Cl)cc2)O1)N[C@@H]1CCN(Cc2ccccc2)C1,-1.97% (inactive)
3,O=C(C[C@H]1C[C@H]2c3cc(NC(=O)Nc4ccccc4)ccc3O[C@H]2[C@H](CO)O1)NC1CCCC1,16.7% (inactive)
4,C[C@H](CO)N1C[C@H](C)[C@@H](CN(C)C(=O)Nc2ccc3c(c2)OCO3)Oc2ccc(NC(=O)NC3CCCCC3)cc2CC1=O,9.47% (inactive)
5,CO[C@@H]1CN(C)C(=O)c2cc(NC(C)=O)ccc2OC[C@@H](C)N(C(=O)NC2CCCCC2)C[C@H]1C,-11% (inactive)
6,C[C@@H]1CCCCO[C@H](CN(C)S(=O)(=O)c2cccs2)[C@@H](C)CN([C@@H](C)CO)C(=O)c2cc(NC(=O)Nc3ccc4c(c3)OCO4)ccc2O1,2.44% (inactive)
7,C[C@@H]1CN([C@@H](C)CO)C(=O)c2cc(NC(=O)Nc3ccc4c(c3)OCO4)ccc2O[C@@H](C)CCCCO[C@@H]1CN(C)C(=O)Nc1ccc2c(c1)OCO2,0.286% (inactive)
8,COc1ccc(N(C(=O)c2cccnc2)S(=O)(=O)c2ccc(OC)c(OC)c2)cc1,29.9% (active)
9,C[C@H](CO)N1C[C@H](C)[C@@H](CN(C)C(=O)Nc2ccnc(N3CCOCC3)c2)OCc2ccccc2-c2c(n(C)c3ccccc23)C1=O,-11.2% (inactive)
10,C[C@@H]1CN([C@H](C)CO)C(=O)c2cccc(NC(=O)C3CC3)c2O[C@@H]1CN(C)C(=O)Nc1ccccc1,8.03% (inactive)
11,Cn1cnc(S(=O)(=O)N2C[C@@H]3N[C@H](C2)C3c2ccc(/C=C/c3ccccc3)cc2)c1 (stereo not given in full),1.24% (inactive) and -2.99% (inactive)
12,O=C(C[C@@H]1C[C@@H]2c3cc(NC(=O)NC4CCCC4)ccc3O[C@@H]2[C@@H](CO)O1)NCc1ccccc1,-0.285% (inactive)
13,CCC(=O)N1C[C@H](C)[C@H](OC)CN(C)C(=O)c2ccc(NS(C)(=O)=O)cc2OC[C@H]1C,-1.33% (inactive)
14,COc1cccc(S(=O)(=O)N2CCCCN3[C@H](CO)[C@H](c4ccc(C#CC5CC5)cc4)[C@H]3C2)c1,-34.9% (inactive)
15,O=C(NCC1CC1)[C@@H]1[C@@H](CO)[C@@H]2Cn3c(ccc(-c4ccncc4)c3=O)[C@@H]2N1Cc1cocn1,6.32% (inactive)
16,O=C(C[C@H]1CC[C@@H](NC(=O)Nc2ccc(F)cc2)[C@H](CO)O1)NCc1cccc(F)c1,1.45% (inactive)
17,C[C@H]1CN([C@@H](C)CO)S(=O)(=O)c2ccc(C3=CCCC3)cc2O[C@H]1CN(C)C(=O)Nc1ccc2c(c1)OCO2,-1.69% (inactive)
18,O=S1(=O)CCOC[C@H](CC2CCCCC2)N1Cc1ccc(F)cc1,3.12% (inactive)
19,Cc1ccc(-c2cc(=O)c3ccc(Cl)cc3[nH]2)cc1,0.541% (inactive)
20,CCc1cnc(N2[C@H](C#N)[C@H](c3ccc(C4=CCCC4)cc3)[C@@H]2CO)s1,42.6% (active)
21,O=C(Cc1ccccn1)N[C@H]1CC[C@@H](CC(=O)N2CCCCC2)O[C@@H]1CO,-2.26% (inactive)
22,O=C(Cc1ccccc1)N1C[C@@H]2[C@H](c3ccccc31)[C@@H](CO)N2C(=O)C1CC1,-0.201% (inactive)

row,Compound,CPE inhibition
1,C[C@@H]1CCCCO[C@@H](CN(C)Cc2ccc(C(=O)O)cc2)[C@H](C)CN([C@@H](C)CO)C(=O)c2cc(NC(=O)Nc3ccc(C(F)(F)F)cc3)ccc2O1,17.1% (inactive)
2,O=C(c1cnc(Cl)c(Cl)c1)N1CCN(S(=O)(=O)c2ccc(F)cc2)CC1,1.53% (inactive)
3,COc1ccc(C2=NOC(Cn3nc(C(=O)NCc4ccc5c(c4)OCO5)cc3-c3ccccc3)C2)cc1 (stereo not given),10.2% (inactive)
4,O=C(C[C@@H]1C[C@@H]2c3cc(NC(=O)NC4CCCC4)ccc3O[C@@H]2[C@H](CO)O1)NCC(F)(F)F,7.08% (inactive)
5,COc1ccc(S(=O)(=O)Nc2cccc3c2O[C@H](CN(C)C(=O)NC(C)C)[C@H](C)CN([C@H](C)CO)C3=O)cc1,-8.19% (inactive)
6,Cn1cnc(CCNC(=O)C[C@H]2CC[C@H]3[C@@H](COC[C@H](O)CN3C(=O)C3CCCC3)O2)c1,-0.992% (inactive)
7,CO[C@@H]1CN(C)C(=O)c2cc(NC(=O)c3ccccc3)ccc2OC[C@@H](C)N(C(C)=O)C[C@@H]1C,-5.72% (inactive)
8,O=C(c1cccnc1)N1CC[C@H]2[C@H](CO)Nc3ccc(-c4ccc(F)cc4)cc3[C@H]21,1.83% (inactive)
9,COC(=O)C1[C@H]2SC(C)(C)C(C(=O)OC)N2C(=O)N1Cc1nc2ccccc2s1 (stereo not given in full),38.1% (active)
10,C[C@@H]1CCCCO[C@@H](CN(C)C(=O)Cc2ccccc2)[C@@H](C)CN([C@@H](C)CO)C(=O)c2cc(NC(=O)c3ccccc3)ccc2O1,-1.37% (inactive)
11,COCC(=O)N(C)C[C@H]1Oc2ncc(-c3ccc(C)cc3)cc2C(=O)N([C@@H](C)CO)C[C@@H]1C,14.3% (inactive)
12,COc1ccc([Si](C)(C)[C@@H]2[C@@H](CCO)O[C@]3(C(=O)N(Cc4cccc(N5CCCCC5=O)c4)c4ccccc43)[C@H]2C)cc1,3.86% (inactive)
13,OC(CCl)CCl,32.4% (active)
14,COc1ccc(S(=O)(=O)N2C[C@@H](O)COC[C@H]3O[C@@H](CC(=O)NCCN4CCCCC4)CC[C@@H]32)cc1,2.39% (inactive)
15,COc1ccc(C[C@H]2CN3C(=NC[C@H]3C)N2CCNC(=O)CCC2CCCCC2)cc1,-4.48% (inactive)
16,CCc1cnc(N2[C@H](C#N)[C@H](c3ccccc3-c3ccccc3C)[C@H]2CO)s1,6.09% (inactive)
17,COc1ccc2c3c(n(C)c2c1)[C@H](CO)N(CC1CCCCC1)CC31CCN(Cc2nccs2)CC1,22.7% (active)
18,C[C@H](CO)N1C[C@H](C)[C@H](CN(C)Cc2ccncc2)Oc2ccc(N(C)C)cc2C1=O,24.8% (active)
19,C[C@H](CO)N1C[C@H](C)[C@H](CN(C)CC2CCCCC2)Oc2ccc(NC(=O)C3CCCCC3)cc2C1=O,0.912% (inactive)
20,C[C@@H]1CN([C@H](C)CO)C(=O)c2cc(NC(=O)c3ccncc3)ccc2O[C@H]1CN(C)Cc1ccc(Oc2ccccc2)cc1,-0.0445% (inactive)
21,Cc1cccc(-c2ccc(C3[C@H]4CNC[C@@H]3N4S(=O)(=O)c3ccccc3F)cc2)c1 (stereo not given in full),-1.96% (inactive) and 22.1% (active)
22,COc1ccc(OC)c(/C(C)=N\NC(=O)c2cc3cc(Cl)ccc3n2C)c1,69.2% (active)

row,Compound,CPE inhibition
1,C[C@@H]1CN([C@@H](C)CO)C(=O)c2cccc(NS(=O)(=O)c3ccc(Cl)cc3)c2O[C@@H]1CN(C)Cc1ccccc1,10.9% (inactive)
2,C[C@H]1CN([C@@H](C)CO)S(=O)(=O)c2ccc(C#Cc3cccc(F)c3)cc2O[C@@H]1CN(C)S(=O)(=O)c1cn(C)cn1,-0.538% (inactive)
3,C[C@@H]1CN([C@H](C)CO)C(=O)c2cc(NC(=O)NC3CCCCC3)ccc2O[C@H]1CN(C)C(=O)Nc1ccccc1,1% (inactive)
4,COc1ccc(S(=O)(=O)Nc2cccc3c2O[C@@H](CN(C)C(=O)Nc2cccc4ccccc24)[C@H](C)CN([C@@H](C)CO)C3=O)cc1,-9.92% (inactive)
5,CC(C)NC(=O)N1[C@@H]2CN(C(=O)Nc3ccc(F)cc3)c3ccccc3[C@@H]2[C@@H]1CO,8.2% (inactive)
6,C[C@H](CO)N1C[C@H](C)[C@@H](CN(C)C(=O)CCC(F)(F)F)OCCCC[C@H](C)Oc2ccc(NC(=O)C3CCCCC3)cc2C1=O,-0.808% (inactive)
7,C[C@H](O)C#Cc1cnc2c(c1)C(=O)N([C@H](C)CO)C[C@H](C)[C@@H](CN(C)C(=O)Nc1ccc(F)cc1)O2,8.69% (inactive)
8,C[C@@H]1CCCCO[C@@H](CN(C)S(C)(=O)=O)[C@H](C)CN([C@@H](C)CO)C(=O)c2cc(NC(=O)Nc3ccc4c(c3)OCO4)ccc2O1,12.2% (inactive)
9,C[C@@H]1CN([C@@H](C)CO)C(=O)Cc2cc(NC(=O)CCN3CCOCC3)ccc2O[C@@H]1CN(C)CC1CC1,-11.7% (inactive)
10,CN1C(=O)c2cc(NS(=O)(=O)c3ccccc3F)ccc2OC[C@@H]2O[C@@H](CC(=O)NC3Cc4ccccc4C3)CC[C@@H]21,11.5% (inactive)
11,CN(C)CC(=O)N[C@@H]1CC[C@H](CC(=O)O)O[C@H]1CO,8.44% (inactive)
12,C[C@@H]1CCCCO[C@H](CN(C)C(=O)NC2CCCCC2)[C@H](C)CN([C@@H](C)CO)C(=O)c2cc(NC(=O)Nc3ccc(F)cc3)ccc2O1,3.1% (inactive)
13,O=C(C[C@@H]1CC[C@H]2[C@@H](COC[C@H](O)CN2C(=O)Nc2ccc(Cl)cc2)O1)NCC1CC1,6.37% (inactive)
14,C[C@@H]1CN([C@H](C)CO)C(=O)c2cc(C#CC3(O)CCCC3)cnc2O[C@H]1CN(C)C(=O)C1CCC1,35.8% (active)
15,CC(C)(O)C#Cc1ccc([C@H]2[C@@H](CO)N3CCCCN(C(=O)c4ccncc4)C[C@H]23)cc1,0.094% (inactive)
16,COC(=O)c1cc2c(c3c4cc(F)ccc4n(S(=O)(=O)c4ccccc4)c13)C(=O)N(Cc1ccccc1OC)C2,15.1% (inactive)
17,CCC(=O)N(C)C[C@@H]1Oc2cc(C#C[C@H](C)O)ccc2S(=O)(=O)N([C@@H](C)CO)C[C@H]1C,-5.73% (inactive)
18,CCCNC(=O)N1[C@H](CO)[C@@H]2c3ccccc3N(C(=O)C3CCOCC3)C[C@@H]21,9.68% (inactive)
19,COc1ccc(NC(=O)N(C)C[C@@H]2OCCCC[C@@H](C)Oc3ccc(NS(=O)(=O)c4ccc(Cl)cc4)cc3C(=O)N([C@H](C)CO)C[C@H]2C)cc1,37.6% (active)
20,CN1c2ccc(Br)cc2[C@@H]2[C@@H](CCN2C(=O)C2CCCC2)[C@H]1CO,99.1% (active)
21,COCC#Cc1cnc2c(c1)C(=O)N([C@@H](C)CO)C[C@H](C)[C@@H](CN(C)Cc1ccccc1)O2,7.93% (inactive)
